# The supplement of paper PMC7595190
# Unmarked numbers belong to inactive results.
# Tests used:
# Test in all cases: CellTox Green cytotoxicity fluorescence relative to DMSO vehicle (fold of vehicle RFU); higher = more cell death (loss of membrane integrity), active = 2 or more
# CMK = tested on: CMK
# How it was run: (§1)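 CellTox Green reagent was added when MV4-11, CMK and Kasumi-1 cells were seeded at 4.0 × 10^4 cells per well, and single compounds from the Selleckchem apoptosis library were added at final 0.01, 0.1 and 1 µM in DMSO (vehicle 0.1% DMSO). Fluorescence at Ex 485 nm and Em 520 nm was read after 24, 48 and 72 h at 37 °C, 5% CO2. The reported cytotoxicity corresponds to loss of membrane integrity, given as fold of the DMSO vehicle.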
# Kasumi-1 = tested on: Kasumi-1
# How it was run: as §1
# MV4-11 = tested on: MV4-11
# How it was run: as §1
SMILES,"CellTox Green cytotoxicity fluorescence (CMK; 0.01 µM, 24 h)","CellTox Green cytotoxicity fluorescence (CMK; 0.01 µM, 48 h)","CellTox Green cytotoxicity fluorescence (CMK; 0.01 µM, 72 h)","CellTox Green cytotoxicity fluorescence (CMK; 0.1 µM, 24 h)","CellTox Green cytotoxicity fluorescence (CMK; 0.1 µM, 48 h)","CellTox Green cytotoxicity fluorescence (CMK; 0.1 µM, 72 h)","CellTox Green cytotoxicity fluorescence (CMK; 1 µM, 24 h)","CellTox Green cytotoxicity fluorescence (CMK; 1 µM, 48 h)","CellTox Green cytotoxicity fluorescence (CMK; 1 µM, 72 h)","CellTox Green cytotoxicity fluorescence (Kasumi-1; 0.01 µM, 24 h)","CellTox Green cytotoxicity fluorescence (Kasumi-1; 0.01 µM, 48 h)","CellTox Green cytotoxicity fluorescence (Kasumi-1; 0.01 µM, 72 h)","CellTox Green cytotoxicity fluorescence (Kasumi-1; 0.1 µM, 24 h)","CellTox Green cytotoxicity fluorescence (Kasumi-1; 0.1 µM, 48 h)","CellTox Green cytotoxicity fluorescence (Kasumi-1; 0.1 µM, 72 h)","CellTox Green cytotoxicity fluorescence (Kasumi-1; 1 µM, 24 h)","CellTox Green cytotoxicity fluorescence (Kasumi-1; 1 µM, 48 h)","CellTox Green cytotoxicity fluorescence (Kasumi-1; 1 µM, 72 h)","CellTox Green cytotoxicity fluorescence (MV4-11; 0.01 µM, 24 h)","CellTox Green cytotoxicity fluorescence (MV4-11; 0.01 µM, 48 h)","CellTox Green cytotoxicity fluorescence (MV4-11; 0.01 µM, 72 h)","CellTox Green cytotoxicity fluorescence (MV4-11; 0.1 µM, 24 h)","CellTox Green cytotoxicity fluorescence (MV4-11; 0.1 µM, 48 h)","CellTox Green cytotoxicity fluorescence (MV4-11; 0.1 µM, 72 h)","CellTox Green cytotoxicity fluorescence (MV4-11; 1 µM, 24 h)","CellTox Green cytotoxicity fluorescence (MV4-11; 1 µM, 48 h)","CellTox Green cytotoxicity fluorescence (MV4-11; 1 µM, 72 h)"
O=C(O)CSc1cc(NS(=O)(=O)c2ccc(Br)cc2)c2ccccc2c1O,0.973,0.966,0.955,0.961,0.961,0.969,0.984,1.03,1.03,1.05,0.997,1.01,0.985,0.972,0.997,0.98,1.03,1.08,0.99,0.983,0.99,0.988,0.985,0.989,0.983,0.997,1.03
CCN(CC)CCNC(=O)c1c(C)[nH]c(/C=C2\C(=O)Nc3ccc(F)cc32)c1C [Sunitinib],1.02,1.01,0.896,1,0.997,0.964,1.05,1.16,1.04,0.988,1.01,1.11,1.03,1.15,1.18,1.08,1.32,1.45,1.02,1.06,1.04,1.09,1.42,1.78,1.11,1.44,1.72
C/C(=N\NC(=O)c1cccc(S(=O)(=O)N2CCOCC2)c1)c1cc(Cl)ccc1O,0.984,0.991,1.04,0.936,0.956,0.969,0.942,0.907,0.774,0.938,0.949,0.96,0.974,0.986,0.968,0.937,1.02,1.05,0.971,0.97,0.966,0.98,0.978,0.972,0.953,1.06,1.17
O=C1C(=O)N(Cc2ccc(Cl)c(Cl)c2)c2ccccc21 [Apoptosis Activator 2],1.01,1.02,1.01,1.03,1.04,1.02,0.981,1.01,0.986,0.997,1,1.01,1,0.985,0.971,1.02,1.04,1.04,,,,,,,,,
CN[C@@H](C)C(=O)N[C@H](C(=O)N1CCC[C@H]1c1nc(C(=O)c2ccc(F)cc2)cs1)C1CCCCC1,0.96,0.958,0.993,0.965,0.981,1.03,0.964,0.991,0.981,0.997,0.955,0.955,0.998,1.02,1.04,1.03,1.1,1.17,0.99,0.973,0.977,0.975,0.99,1,0.969,1.02,1.03
CCOc1cc(C(C)(C)C)ccc1C1=N[C@@](C)(c2ccc(Cl)cc2)[C@@](C)(c2ccc(Cl)cc2)N1C(=O)N1CCN(CCCS(C)(=O)=O)CC1,0.987,0.993,1.01,0.995,0.996,1,1.02,1.05,1.02,0.977,0.992,1.01,0.987,0.969,0.96,1.03,1.03,1.03,0.993,1.01,1.01,1.03,1.07,1.13,1.07,1.63,2.02 (active)
